According to PubChem BioAssay (EPA / NIEHS):
Results filed as inconclusive are left out. Calls of active or inactive are those of the source. Rule for the calls, unless noted: active = hit-call score of the fitted dose curve at least 0.9, where 1 is the maximum; inactive = score below 0.9.

Experiments:
[1] = molecular target: Myc proto-oncogene protein (Homo sapiens) (UniProt P01106); test: ATG_Myc_CIS: Attagene CIS-FACTORIAL HepG2 Assay for human Myelocytomatosis (Myc) Proto-Oncogene Transcription Factor (AID 2282990); conditions: HepG2, Attagene cis-reporter transcription factor activity; actives raise or lower the signal
Myc proto-oncogene protein (Homo sapiens), sequence (P01106 whole entry, looked up): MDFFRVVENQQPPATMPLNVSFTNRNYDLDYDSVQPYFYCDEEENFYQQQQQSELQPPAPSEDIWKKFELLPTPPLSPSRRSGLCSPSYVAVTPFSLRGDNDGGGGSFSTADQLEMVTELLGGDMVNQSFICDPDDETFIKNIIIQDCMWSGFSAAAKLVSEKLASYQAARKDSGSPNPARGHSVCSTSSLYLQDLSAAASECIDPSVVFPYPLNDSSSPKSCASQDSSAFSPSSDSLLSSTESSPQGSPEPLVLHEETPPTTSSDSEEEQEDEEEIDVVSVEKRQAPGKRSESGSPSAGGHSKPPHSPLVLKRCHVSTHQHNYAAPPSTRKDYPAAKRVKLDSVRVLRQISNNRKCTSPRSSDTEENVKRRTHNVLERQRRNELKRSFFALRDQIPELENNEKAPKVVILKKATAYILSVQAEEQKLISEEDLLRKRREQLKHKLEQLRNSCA
In short: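 Transiently transfected HepG2 cells bearing cis-promoter reporter units for endogenous transcription factors; 24 h exposure. Reporter mRNA measured by RT-PCR, 6-FAM primer extension, HpaI cut and capillary electrophoresis; bidirectional fit relative to DMSO.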

[2] = ATG_NF_kB_CIS: Attagene CIS-FACTORIAL HepG2 Assay for human Nuclear Factor Kappa B (NF-kB) (AID 2282991); conditions: HepG2 Attagene cis-factorial NF-kB reporter mRNA; actives raise or lower the signal
In short: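 HepG2, transient multi-reporter transfection, cis promoter elements (endogenous TFs). 24 h exposure. Total RNA → RT → PCR → 6-FAM label → HpaI → CE. Gain/loss vs DMSO.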

[3] = ATG_NRF2_ARE_CIS: Attagene CIS-FACTORIAL HepG2 Assay for human Nuclear Factor Erythroid 2 Related Factor 2 (NFR2) response to Antioxidant Response Elements (ARE) (AID 2282992); conditions: HepG2 Attagene ARE/NRF2 reporter, transcription factor activity; actives raise or lower the signal;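 for AC50: reporter mRNA level measured by RT-PCR and capillary electrophoresis fluorescence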
In short: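 Readout: reporter mRNA quantified by RT-PCR plus FAM-labelled primer extension, HpaI digestion and capillary electrophoresis, 24 h after dosing transfected HepG2 cells. Gain or loss of signal is fitted bidirectionally against DMSO baseline.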

[4] = ATG_Oct_MLP_CIS: Attagene CIS-FACTORIAL HepG2 Assay for human Octamer-Binding Transcription Factor (Oct) (AID 2282993); conditions: HepG2 Attagene cis-factorial Oct reporter, mRNA; actives raise or lower the signal
In short: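 Using HepG2 cells bearing transfected cis-reporter constructs, mRNA induction was read after 24 h by fluorescent RT-PCR and capillary electrophoresis, with DMSO defining baseline for gain- or loss-of-signal fits.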

[5] = molecular target: Cellular tumor antigen p53 (Homo sapiens) (UniProt P04637); test: ATG_p53_CIS: Attagene CIS-FACTORIAL HepG2 Assay for human p53 Transcription Factor (AID 2282994); conditions: HepG2 p53 cis-element reporter, Attagene mRNA; actives raise or lower the signal
Cellular tumor antigen p53 (Homo sapiens), sequence (P04637 whole entry, looked up): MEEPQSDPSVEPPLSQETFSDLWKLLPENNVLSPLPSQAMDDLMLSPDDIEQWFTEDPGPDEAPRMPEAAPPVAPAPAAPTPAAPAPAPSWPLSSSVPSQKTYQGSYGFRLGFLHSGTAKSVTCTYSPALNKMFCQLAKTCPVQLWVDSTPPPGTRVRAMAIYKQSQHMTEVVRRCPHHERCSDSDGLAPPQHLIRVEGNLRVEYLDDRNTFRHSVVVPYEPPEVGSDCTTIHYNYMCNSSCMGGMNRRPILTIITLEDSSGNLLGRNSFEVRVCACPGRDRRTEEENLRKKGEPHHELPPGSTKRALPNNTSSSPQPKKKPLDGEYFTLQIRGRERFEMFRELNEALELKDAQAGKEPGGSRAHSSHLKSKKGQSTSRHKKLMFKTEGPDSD
In short: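 Read-out: reporter mRNA by RT-PCR plus capillary electrophoresis with fluorescence detection. Human HepG2 liver cells carried transfected multi-reporter cis-element constructs, dosed 24 h. Gain or loss of signal fitted bidirectionally against DMSO control.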

[6] = BSK_3C_TissueFactor: BioMAP Diversity Plus: 3C Assay for Tissue Factor Biomarker Activity (AID 2282997); conditions: BioMAP 3C HUVEC, tissue factor biomarker readout; actives raise or lower the signal
In short: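 After a 24 h chemical exposure of primary human umbilical vein endothelial cells, Tissue Factor levels were quantified by ELISA.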

[7] = BSK_3C_uPAR: BioMAP Diversity Plus: 3C Assay for Urokinase-type plasminogen activator receptor (uPAR) Biomarker Activity (AID 2282998); conditions: BioMAP 3C HUVEC, uPAR biomarker ELISA; actives raise or lower the signal
In short: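 In this endothelial cell-based assay, human umbilical vein primary cells were treated with chemicals and harvested at 24 h. uPAR was quantified using ELISA, with gains or losses fitted relative to DMSO controls.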

[8] = BSK_3C_VCAM1: BioMAP Diversity Plus: 3C Assay for Vascular cell adhesion molecule 1 (VCAM1) Biomarker Activity (AID 2282999); conditions: BioMAP 3C HUVEC, VCAM1 ELISA, cytokine-stimulated; actives raise or lower the signal
In short: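 HUVEC primary cells, 24 h compound exposure; VCAM-1 by ELISA; gain/loss of signal fitted bidirectionally vs DMSO baseline.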

[9] = BSK_4H_Eotaxin3: BioMAP Diversity Plus: 4H Assay for Eotaxin 3 Biomarker Activity (AID 2283000); conditions: primary human endothelial cells (HUVEC); actives raise or lower the signal;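 note: CCL26 protein level quantified by ELISA in parallel with SRB cytotoxicity check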
In short: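 Chemicals were added to human umbilical vein endothelium cultures, and Eotaxin-3 was quantified by ELISA at 24 h. Values were derived by bidirectional fitting with DMSO serving as negative control and activity baseline.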

[10] = molecular target: human Peroxisome Proliferator-activated Receptor delta (PPARd), PPARD (gene 5467) (UniProt Q03181); test: ATG_PPARd_TRANS: Attagene TRANS-FACTORIAL HepG2 Assay for human Peroxisome Proliferator-activated Receptor delta (PPARd) (AID 2283002; active = hit-call score of the fitted dose curve at least 0.9, where 1 is the maximum)
human Peroxisome Proliferator-activated Receptor delta (PPARd), PPARD (gene 5467), sequence (Q03181 whole entry, looked up, the tested form may be a part): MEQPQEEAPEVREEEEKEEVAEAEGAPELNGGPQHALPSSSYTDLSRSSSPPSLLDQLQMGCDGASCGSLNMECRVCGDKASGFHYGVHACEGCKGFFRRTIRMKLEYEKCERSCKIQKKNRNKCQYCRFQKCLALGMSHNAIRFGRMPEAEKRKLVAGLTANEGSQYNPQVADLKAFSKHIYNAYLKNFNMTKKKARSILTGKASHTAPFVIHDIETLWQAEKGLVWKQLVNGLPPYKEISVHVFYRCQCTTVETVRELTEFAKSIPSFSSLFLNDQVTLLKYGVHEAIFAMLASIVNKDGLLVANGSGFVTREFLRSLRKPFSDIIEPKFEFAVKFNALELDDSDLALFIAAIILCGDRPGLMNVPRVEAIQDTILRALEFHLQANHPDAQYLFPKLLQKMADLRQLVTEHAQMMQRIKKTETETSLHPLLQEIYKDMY
In short: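 HepG2 cells transiently transfected with GAL4-UAS multiplexed reporter units driven by exogenous chimeric NR-GAL4 proteins; 24 h compound exposure. Reporter mRNA measured by RT-PCR, 6-FAM primer extension, HpaI digestion and capillary electrophoresis; gain of signal fitted relative to DMSO.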

[11] = read-out: Intercellular Adhesion Molecule 1 (ICAM1), ICAM1 (gene 3383); test: BSK_3C_ICAM1: BioMAP Diversity Plus: 3C Assay for Intercellular Adhesion Molecule 1 (ICAM1) Biomarker Activity (AID 2283003); conditions: primary human endothelial cells (HUVEC); actives raise or lower the signal
In short: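 Using DMSO as baseline, bidirectional curve fitting was applied to ICAM-1 ELISA signals from HUVEC in the 3C system, measured 24 h after compound addition.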

[12] = BSK_3C_Proliferation: Cell Proliferation Assessment in the BioMAP Diversity Plus: 3C Assay (AID 2283006); conditions: primary human endothelial cells (HUVEC);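 for AC50: potency may reflect either rise or fall in cell number versus DMSO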
In short: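 Measured here: sulforhodamine B (0.1%) staining of TCA-fixed sub-confluent umbilical vein endothelial cultures 48 h post-dosing, absorbance 560 nm. DMSO served as negative control and baseline; both signal gain and loss were modelled.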

[13] = molecular target: Peroxisome proliferator-activated receptor gamma (Homo sapiens) (UniProt P37231); test: ATG_PPARg_TRANS: Attagene TRANS-FACTORIAL HepG2 Assay for human Peroxisome Proliferator-activated Receptor-gamma (PPARg) (AID 2283007; active = hit-call score of the fitted dose curve at least 0.9, where 1 is the maximum)
Peroxisome proliferator-activated receptor gamma (Homo sapiens), sequence (P37231 whole entry, looked up): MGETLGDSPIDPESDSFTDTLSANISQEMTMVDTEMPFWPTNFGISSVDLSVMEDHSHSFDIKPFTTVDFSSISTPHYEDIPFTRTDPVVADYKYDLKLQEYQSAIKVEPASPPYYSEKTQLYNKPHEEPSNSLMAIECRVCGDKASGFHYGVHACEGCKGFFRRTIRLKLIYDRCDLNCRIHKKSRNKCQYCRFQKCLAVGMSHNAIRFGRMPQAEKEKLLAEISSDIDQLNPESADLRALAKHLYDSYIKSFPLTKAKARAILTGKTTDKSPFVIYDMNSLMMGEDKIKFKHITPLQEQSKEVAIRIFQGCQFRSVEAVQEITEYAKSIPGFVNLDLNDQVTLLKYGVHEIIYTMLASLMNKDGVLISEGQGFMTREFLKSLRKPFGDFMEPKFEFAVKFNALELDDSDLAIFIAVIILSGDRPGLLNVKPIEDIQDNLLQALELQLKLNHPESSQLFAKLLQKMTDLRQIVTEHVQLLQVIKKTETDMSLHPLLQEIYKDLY
In short: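 Multiplexed reporter transcription units in HepG2, 24 h dosing, reporter transcripts quantified by fluorescent RT-PCR and capillary electrophoresis. Increase over DMSO scored.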

[14] = molecular target: Nuclear receptor subfamily 1 group I member 2 (Homo sapiens) (UniProt O75469); test: ATG_PXR_TRANS: Attagene TRANS-FACTORIAL HepG2 Assay for human Pregnane X Receptor (PXR) (AID 2283008; active = hit-call score of the fitted dose curve at least 0.9, where 1 is the maximum)
Nuclear receptor subfamily 1 group I member 2 (Homo sapiens), sequence (O75469 whole entry, looked up, the tested form may be a part): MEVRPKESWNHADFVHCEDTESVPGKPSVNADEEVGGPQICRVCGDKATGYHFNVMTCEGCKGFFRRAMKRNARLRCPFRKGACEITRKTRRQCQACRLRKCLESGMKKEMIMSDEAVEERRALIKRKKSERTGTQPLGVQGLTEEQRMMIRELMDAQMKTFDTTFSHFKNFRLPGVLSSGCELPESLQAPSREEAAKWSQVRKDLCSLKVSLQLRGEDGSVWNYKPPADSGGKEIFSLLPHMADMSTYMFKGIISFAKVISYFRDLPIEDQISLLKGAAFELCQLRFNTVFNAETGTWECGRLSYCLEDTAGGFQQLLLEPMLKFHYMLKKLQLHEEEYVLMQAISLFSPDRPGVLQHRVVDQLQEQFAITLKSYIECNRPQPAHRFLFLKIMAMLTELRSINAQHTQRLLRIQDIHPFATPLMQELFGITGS
In short: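 Trans-factorial format: exogenous NR-Gal4 fusion activity, not endogenous factor, in transfected human HepG2 liver cells. After 24 h dosing, RNA isolated, reverse-transcribed, amplified and resolved by capillary electrophoresis; induction scored versus DMSO.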

[15] = molecular target: human RAR-related Orphan Receptor beta (RORb), RORB (gene 6096) (UniProt Q92753); test: ATG_RORb_TRANS: Attagene TRANS-FACTORIAL HepG2 Assay for human RAR-related Orphan Receptor beta (RORb) (AID 2283010; active = hit-call score of the fitted dose curve at least 0.9, where 1 is the maximum)
human RAR-related Orphan Receptor beta (RORb), RORB (gene 6096), sequence (Q92753 whole entry, looked up, the tested form may be a part): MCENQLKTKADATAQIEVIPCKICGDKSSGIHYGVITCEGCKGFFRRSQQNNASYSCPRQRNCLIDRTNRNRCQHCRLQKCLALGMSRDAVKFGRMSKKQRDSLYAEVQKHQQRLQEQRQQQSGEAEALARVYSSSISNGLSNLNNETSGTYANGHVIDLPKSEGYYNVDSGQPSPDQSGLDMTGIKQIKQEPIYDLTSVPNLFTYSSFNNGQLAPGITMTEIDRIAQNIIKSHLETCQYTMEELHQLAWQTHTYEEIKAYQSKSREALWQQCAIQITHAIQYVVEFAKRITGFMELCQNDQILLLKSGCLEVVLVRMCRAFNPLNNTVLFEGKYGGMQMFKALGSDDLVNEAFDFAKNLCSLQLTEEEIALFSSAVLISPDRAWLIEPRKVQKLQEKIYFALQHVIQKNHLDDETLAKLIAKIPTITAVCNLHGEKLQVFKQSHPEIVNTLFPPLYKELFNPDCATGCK
In short: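 Multiplexed transcription-factor reporter assay: HepG2 cells transiently carrying NR-Gal4/GAL4-UAS constructs, 24 h treatment, mRNA quantified by RT-PCR plus capillary electrophoresis fluorescence; activity scored as induction over DMSO.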

[16] = molecular target: human RAR-related Orphan Receptor gamma (RORg), RORC (gene 6097) (UniProt P51449); test: ATG_RORg_TRANS: Attagene TRANS-FACTORIAL HepG2 Assay for human RAR-related Orphan Receptor gamma (RORg) (AID 2283011; active = hit-call score of the fitted dose curve at least 0.9, where 1 is the maximum)
human RAR-related Orphan Receptor gamma (RORg), RORC (gene 6097), sequence (P51449 whole entry, looked up, the tested form may be a part): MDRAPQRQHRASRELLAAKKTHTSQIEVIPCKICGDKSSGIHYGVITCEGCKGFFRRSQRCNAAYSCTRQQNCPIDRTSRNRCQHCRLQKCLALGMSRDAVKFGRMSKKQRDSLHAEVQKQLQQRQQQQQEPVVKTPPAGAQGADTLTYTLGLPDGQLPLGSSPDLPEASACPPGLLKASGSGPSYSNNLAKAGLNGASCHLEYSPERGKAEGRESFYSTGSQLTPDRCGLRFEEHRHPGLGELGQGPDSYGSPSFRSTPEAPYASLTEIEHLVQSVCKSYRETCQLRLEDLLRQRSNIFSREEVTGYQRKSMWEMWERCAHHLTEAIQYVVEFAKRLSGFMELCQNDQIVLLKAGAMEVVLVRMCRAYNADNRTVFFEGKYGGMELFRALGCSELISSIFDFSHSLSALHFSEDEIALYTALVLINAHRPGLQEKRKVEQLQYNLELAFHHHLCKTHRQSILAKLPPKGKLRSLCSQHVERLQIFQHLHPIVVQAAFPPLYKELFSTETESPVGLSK
In short: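 First, HepG2 liver cells were transfected with GAL4-UAS-driven reporter constructs and the RORg-Gal4 fusion. Next, they were treated with chemical for 24 h. Finally, reporter mRNA was quantified by RT-PCR and capillary electrophoresis, with upward activity fitted against DMSO.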

[17] = molecular target: human Peroxisome Proliferator-activated Receptor alpha (PPARa), PPARA (gene 5465) (UniProt Q07869); test: ATG_PPARa_TRANS: Attagene TRANS-FACTORIAL HepG2 Assay for human Peroxisome Proliferator-activated Receptor alpha (PPARa) (AID 2283001; active = hit-call score of the fitted dose curve at least 0.9, where 1 is the maximum;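 note: potency for gain of reporter signal over DMSO so agonist or activator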)
human Peroxisome Proliferator-activated Receptor alpha (PPARa), PPARA (gene 5465), sequence (Q07869 whole entry, looked up, the tested form may be a part): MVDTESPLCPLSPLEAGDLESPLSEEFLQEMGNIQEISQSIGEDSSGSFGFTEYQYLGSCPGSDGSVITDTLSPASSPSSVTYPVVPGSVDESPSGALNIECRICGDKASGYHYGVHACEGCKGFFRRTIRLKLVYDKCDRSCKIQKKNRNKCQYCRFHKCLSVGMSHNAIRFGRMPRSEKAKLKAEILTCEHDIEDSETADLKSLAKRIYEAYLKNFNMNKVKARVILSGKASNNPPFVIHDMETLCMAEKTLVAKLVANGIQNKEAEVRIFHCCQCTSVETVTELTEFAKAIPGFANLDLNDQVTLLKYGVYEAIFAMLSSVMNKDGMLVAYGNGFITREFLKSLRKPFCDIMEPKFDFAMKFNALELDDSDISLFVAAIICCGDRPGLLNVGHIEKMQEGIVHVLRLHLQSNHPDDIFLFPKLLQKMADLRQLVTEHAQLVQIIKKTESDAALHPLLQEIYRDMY
In short: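 Transient HepG2 transfection, GAL4-UAS reporters, NR-Gal4 chimeras; 24 h compound exposure. Readout: reporter transcripts by RT-PCR, 6-FAM primer extension, HpaI digest, capillary electrophoresis. Positive direction vs DMSO baseline.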

[18] = molecular target: human Retinoic Acid Receptor beta (RARb), RARB (gene 5915) (UniProt P10826); test: ATG_RARb_TRANS: Attagene TRANS-FACTORIAL HepG2 Assay for human Retinoic Acid Receptor beta (AID 2283004; active = hit-call score of the fitted dose curve at least 0.9, where 1 is the maximum)
human Retinoic Acid Receptor beta (RARb), RARB (gene 5915), sequence (P10826 whole entry, looked up): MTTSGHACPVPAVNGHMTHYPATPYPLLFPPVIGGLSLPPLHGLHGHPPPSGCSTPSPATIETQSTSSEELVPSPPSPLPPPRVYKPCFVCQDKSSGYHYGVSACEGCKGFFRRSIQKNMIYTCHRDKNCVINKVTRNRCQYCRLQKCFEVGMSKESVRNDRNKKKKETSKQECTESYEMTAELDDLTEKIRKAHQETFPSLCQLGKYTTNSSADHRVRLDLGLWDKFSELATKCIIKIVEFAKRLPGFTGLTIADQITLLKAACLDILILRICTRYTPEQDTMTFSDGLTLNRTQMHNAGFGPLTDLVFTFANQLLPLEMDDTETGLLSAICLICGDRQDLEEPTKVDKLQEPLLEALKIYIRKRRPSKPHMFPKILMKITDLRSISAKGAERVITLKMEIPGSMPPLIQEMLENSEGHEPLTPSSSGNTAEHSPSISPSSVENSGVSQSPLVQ
In short: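 Transient transfection of HepG2 with multiple reporter units → chemical dosing, 24 h → total RNA isolation → RT with oligo(dT) → reporter-specific PCR, 6-FAM primer extension, HpaI digest → capillary electrophoresis. Positive direction vs DMSO control.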

[19] = molecular target: human Retinoic Acid Receptor gamma (RARg), RARG (gene 5916) (UniProt P13631); test: ATG_RARg_TRANS: Attagene TRANS-FACTORIAL HepG2 Assay for human Retinoic Acid Receptor gamma (RARg) (AID 2283009; active = hit-call score of the fitted dose curve at least 0.9, where 1 is the maximum)
human Retinoic Acid Receptor gamma (RARg), RARG (gene 5916), sequence (P13631 whole entry, looked up, the tested form may be a part): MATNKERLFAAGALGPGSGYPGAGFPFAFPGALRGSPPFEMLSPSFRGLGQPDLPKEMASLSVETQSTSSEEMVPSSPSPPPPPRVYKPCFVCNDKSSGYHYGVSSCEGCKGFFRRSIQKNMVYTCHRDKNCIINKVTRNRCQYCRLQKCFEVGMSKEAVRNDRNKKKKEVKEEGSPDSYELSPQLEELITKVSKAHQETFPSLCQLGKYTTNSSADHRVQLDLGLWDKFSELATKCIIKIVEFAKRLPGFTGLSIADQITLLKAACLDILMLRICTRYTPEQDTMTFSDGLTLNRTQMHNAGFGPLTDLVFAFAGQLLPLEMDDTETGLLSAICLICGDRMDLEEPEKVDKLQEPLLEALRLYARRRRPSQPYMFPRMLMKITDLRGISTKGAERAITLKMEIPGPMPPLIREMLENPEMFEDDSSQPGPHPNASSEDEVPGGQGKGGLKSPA
In short: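 Gain-of-signal relative to DMSO is reported from fluorescent capillary electrophoresis of RT-PCR reporter products. These came from HepG2 cells expressing transfected RARg-GAL4 chimeras with UAS reporters, harvested 24 h after dosing.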

Measured: AC50

O=C(N[C@@H](Cc1ccccc1)[C@@H](O)C(=O)N1C[C@@H](O)[C@@H](O)C1)c1cc2cc(Cl)ccc2[nH]1
inactive: [1] | [2] | [4] | [5] | [6] | [7] | [8] | [9] | [10] | [11] | [12] | [13] | [14] | [15] | [16]
active: [3] 91.9 µM

CCCCCCCCCCO
inactive: [1] | [5] | [7] | [8] | [9] | [11] | [18] | [19]
active: [2] 144 µM | [3] 158 µM | [4] 173 µM | [17] 128 µM | [12] 33 µM | [13] 41.1 µM

Nc1ccc2c(c1)C(=O)c1ccccc1C2=O
inactive: [1] | [2] | [4] | [5] | [6] | [8] | [9] | [11] | [18] | [12] | [14] | [16]
active: [3] 3.98 µM | [7] 6.96 µM | [13] 21 µM

COCCOCCOC
inactive: [1] | [2] | [3] | [4] | [5] | [6] | [7] | [8] | [9] | [11] | [18] | [12] | [15]
